# Assay results as given in ChEMBL document CHEMBL3988442, “University of Dundee, Small-Polar-MMV Screening Library” (2021).
# The whole screen tested about 48,000 compounds, of which about 13,000 (27%) showed an effect of 50% or more. This is one part of the list.
# Test system: Wolbachia pipientis
# Assay: Anti-Wolbachia Cell-Based Screen
# Format: functional
# Parameters: scale not given: in the data most compounds retested in dose-response had high values
# Settings: 5 µM
row,Compound,Percent Effect
1,CN1CCN(C)C(c2nnc3ccc(C(=O)N4CCOCC4)cn23)C1.O=C(O)C(F)(F)F.O=C(O)C(F)(F)F (centres undefined),7.547%
2,COCc1ccccc1C(=O)N(C)Cc1ncc(C)c(OC)c1C,29.72%
3,Nc1ccnc(-c2cc(NC3CCNCC3)nc3[nH]ccc23)c1,10.25%
4,CC(NCc1ccccc1O)c1ccc(-n2ccnc2)cc1 (centres undefined),4.863%
5,CC(=O)N1C[C@@H](c2ccsc2)[C@@H]2CN(CC3CCCCC3)CC[C@@H]21,84.31%
6,O=C(O)C(F)(F)F.O=C(O)C(F)(F)F.O=C(c1ccnnc1)N1CCN(Cc2cccnc2)c2ncccc2C1,97.06%
7,CCc1ncc(C(=O)NC(C)(C)C(=O)OC)s1,-4.518%
8,Cc1nc(C)n(CC2CN(c3ccc(C#N)cn3)CCO2)n1 (centres undefined),-2.345%
9,CC(C)(C)c1cnc(CN2CCC(NC(=O)C3CCOCC3)CC2)o1,-13.41%
10,CN1CCc2[nH]nc(C(=O)N3CCCC4(CN(C)C(=O)O4)C3)c2C1 (centres undefined),0.3528%
11,CC(C)Oc1cc(N2C[C@@H](C)O[C@@H](C)C2)nc(N)n1,-18.9%
12,Cc1nc(CNC(=O)CC2C(=O)NCCN2CCC(C)C)n[nH]1 (centres undefined),13.35%
13,COc1cccc(CCCN2CCC(N(C)S(C)(=O)=O)CC2)c1,-2.016%
14,CCOc1cc2c(cc1CCC(=O)O)CCC2,-9.267%
15,O=C(NCC(O)c1ccoc1)Nc1c(F)cccc1F (centres undefined),35.5%
16,CC(C(=O)N(C)Cc1ccco1)n1cncn1 (centres undefined),14.16%
17,COCCN(Cc1ccccc1)Cc1nc(-c2ccsc2)no1,2.788%
18,Cc1c(C(=O)OCC2CC(=O)N(c3ccccc3)C2)cnn1C(C)C (centres undefined),4.999%
19,Cc1cc(C)n(-c2nc(C(=O)NCCN3CCC(C)CC3)cs2)n1,74.92%
20,O=C(CC1CC1)N1CCCC2(CCC(=O)N2CC2CC2)CC1 (centres undefined),113.9%
21,COc1ccc(-n2c(COC(C)C)n[nH]c2=O)cc1,8.862%
22,CC(C)(CN)NS(=O)(=O)c1cccc(F)c1F.Cl,-6.445%
23,CCCN(Cc1cccnc1)C(=O)C1CCS(=O)(=O)CC1,-18.37%
24,COc1ccc(-c2nc(CN3CC(n4nc(C)cc4C)C3)no2)cc1,-0.6245%
25,COc1ccccc1OCc1cc(C(=O)N2C[C@H](O)[C@@H](N(C)C)C2)n[nH]1,14.49%
26,CC(C)CN1CCCC1c1ccc(C(=O)Nc2ccc3[nH]nnc3c2)s1 (centres undefined),0.6901%

row,Compound,Percent Effect
1,CN(C)S(=O)(=O)c1ccc(CNC(=O)C2CC(=O)N(C(C)(C)C)C2)cc1 (centres undefined),129.4%
2,NC(=O)NC(CC(=O)NCCc1cccc(F)c1)c1cccs1 (centres undefined),2.392%
3,O=C(NCCC1=CCCCC1)c1n[nH]c2c1CCCC2,109.4%
4,Cn1cc(Cl)c(C(=O)N2CCC(N3CCc4ccccc4C3)CC2)n1,3.443%
5,O=C(NCCCN1CCOCC1)c1ccc(-n2ccc3ccccc32)s1,91.37%
6,CC(C)CS(=O)(=O)CC(=O)NC1CCCCNC1=O (centres undefined),105%
7,CCN(Cc1ccco1)C(=O)Nc1cc(C(F)(F)F)c[nH]c1=O,8.276%
8,CNS(=O)(=O)c1ccccc1N1CCN(C(=O)NC(C)C)CC1,-1.761%
9,c1ccc(CCN2CCCC(Cn3ccnc3)C2)cc1 (centres undefined),-0.01768%
10,O=C(O)C1(Cc2ccccc2Cl)CCN(c2ncccn2)CC1,4.771%
11,CC1(C(=O)NCc2cccnc2Oc2ccc(F)cc2F)CCCNC1 (centres undefined),-10.63%
12,Cc1ccn(-c2ccccc2NCc2scnc2C)n1,-9.292%
13,CNC(=O)C1(C)CN(Cc2cn(C)c3ccc(F)cc23)CCO1 (centres undefined),119.3%
14,COCc1c(C(=O)N2CCCC(C(=O)c3ccccc3)C2)noc1C (centres undefined),18.29%
15,O=C(N[C@@H]1CN(Cc2ccc3[nH]ccc3c2)C[C@H]1O)c1cscn1,101.2%
16,Cc1ccccc1CSc1nc(=O)n(CCO)c2c1CCC2,18.09%
17,Cc1nc(CNC2(C(=O)OC(C)(C)C)CCCC2)oc1C,-20.11%
18,CCN(CC1CCCO1)C(=O)Nc1cc(C)ccc1S(C)(=O)=O (centres undefined),111.7%
19,O=C(Nc1ccccc1Cn1cncn1)C1CCN(C2CCCCC2)C1 (centres undefined),-3.545%
20,Cc1ccccc1C1(C(=O)NCCN2CCCC2)CCOCC1,3.645%
21,COc1cc(Br)c(CNC2CCCNC2=O)cc1OC.Cl (centres undefined),-7.392%
22,OC1CN(Cc2ccccc2)CCN(c2ccncc2)C1 (centres undefined),12.72%
23,COCCn1cc(CC(=O)Nc2nc3c(s2)CCC3)c2ccccc21,108.7%
24,COCC(=O)N1CCc2nc(NC(C)C)nc(NC(C)C)c2CC1,95.04%
25,COCC1CCCCN1Cc1nc(-c2ccoc2)oc1C (centres undefined),2.327%
26,COc1ccc(C(C(=O)O)N(C)CCN2CCOCC2)c(C)c1 (centres undefined),5.185%

row,Compound,Percent Effect
1,Cc1nc(CN2C[C@@H](CN3CCOCC3)[C@@H](CO)C2)c2ccccn12,6.539%
2,CCCc1cc(NC2CCc3ncnn3C2)n2ncnc2n1 (centres undefined),-15.24%
3,COc1ccc(CN)c(OC(F)F)c1.Cl,-5.611%
4,CC(=O)Nc1nc(C(=O)N2CCCC2Cn2cc(C)cn2)cs1 (centres undefined),-2.697%
5,Cc1ccc(C(=O)N2CCCC(Cn3cc(C(C)(C)N)nn3)C2)s1 (centres undefined),-58.84%
6,CCN1CCc2onc(CNc3ncccn3)c2C1,1.38%
7,CN1CCN(C2CCN(C(C(N)=O)c3ccccc3)CC2)C1=O (centres undefined),-3.145%
8,CCN(CC)C1COc2c(cc(Br)c(C)c2C)C1=O (centres undefined),131.7%
9,CCN1CCCC(CNC(=O)C2(c3cccc(Cl)c3)CC2)C1 (centres undefined),3.483%
10,CN(C)C(=O)C1CCC2(CCN(Cc3cnn(C)c3)CC2)C1.O=C(O)C(F)(F)F (centres undefined),-4.25%
11,O=C(CN1C[C@H]2CC[C@@H]1CN(Cc1ccccn1)C2)Nc1ccccc1,0.8626%
12,COc1cccc(NC(=O)CNc2ccc(C(=O)N(C)C)c(Cl)c2)c1,14.49%
13,O=C(NCc1ccccn1)N(Cc1ccc(F)cc1F)C1CC1,-2.472%
14,CS(=O)(=O)NCCN1CCSCC1c1ccc(Cl)cc1 (centres undefined),7.054%
15,CCOC(=O)N1CCN(C(=O)c2sc(-c3ccccc3F)nc2C)CC1,4.725%
16,CCCOc1ccc(Cl)cc1CNc1ncnc2oc(C)nc12,-1.031%
17,CCn1c(CN2CCOC(Cn3cncn3)C2)nc2c(F)cccc21 (centres undefined),-6.661%
18,O=C(N1CCCC1)N1CCN(Cc2cccnc2)c2ncccc2C1.O=C(O)C(F)(F)F.O=C(O)C(F)(F)F,101.8%
19,CN(Cc1ccccc1)CC(C)(C)NC(=O)c1cnccn1,4.118%
20,CS(=O)(=O)N1CCN(C(=O)c2cnn3c2OCCC3)CC1,124.7%
21,CC(C)Nc1nc2c(cc1C(=O)N(C)C)CCNCC2.O=C(O)C(F)(F)F.O=C(O)C(F)(F)F,-6.085%
22,COc1cccc(-c2noc(C3CCN(Cc4ccccc4F)C3)n2)c1.Cl (centres undefined),108.2%
23,CCOCC1CN(C(=O)CC2=CCCCC2)Cc2nnn(C)c21 (centres undefined),41.96%
24,Fc1ccccc1CN1C[C@H](OCC2CCOCC2)[C@H]2OCCC[C@H]21.O=C(O)C(F)(F)F,-9.213%
25,Cn1nc(CNC(=O)CC#N)c2c1CN(C(N)=O)CC2,9.409%
26,CC(=O)N1CCN(c2ccnc(C)n2)CC(COc2ccccc2)C1 (centres undefined),112.4%

row,Compound,Percent Effect
1,CCO[C@@H]1CC[C@H]2[C@H]1OCCN2C(=O)c1ccc(C)o1,0.08907%
2,Cc1nc(-c2ccccc2)sc1C(=O)NCCNc1ncccn1,2.127%
3,N#Cc1ccc(CNC(=O)NCCNC(=O)C2CCCC2)c(F)c1,4.725%
4,CCS(=O)(=O)N1CCN(C(=O)c2ccc(Cn3cc(Br)cn3)cc2)CC1,-241.9%
5,CC1=Nc2c(c(O)nn2C(C)C)C(c2cn(C)nc2C)S1 (centres undefined),105.3%
6,COc1ccccc1C1(CNc2snc(Cl)c2C#N)CCCC1,-12.01%
7,CC(=O)N1N=C(c2ccco2)OC1C(=O)N(C)CCc1ccccc1 (centres undefined),108.8%
8,CC1CCN(C(=O)CN2CCC(c3n[nH]c(C4CC4)n3)CC2)CC1,-23.79%
9,CN1CCc2c(c(COc3cncnc3)nn2CC2CC2)C1.O=C(O)C(F)(F)F,-14.06%
10,O=C(CNc1ccc(OC2CCOC2)cc1)NCc1cccs1 (centres undefined),90.04%
11,O=C(NC1CCN(c2snc3ccccc23)CC1)C1CCC1,9.197%
12,COCCn1ccc2c(NC(=O)c3n[nH]c4c3CCCC4)cccc21,111.2%
13,COc1ccc(F)cc1C(=O)N1C[C@H]2C[C@H](OC)C[C@H]2C1,117.3%
14,COc1ccc(OC)c(CCNC(=O)NC(C)Cn2ccnc2)c1 (centres undefined),-5.904%
15,Cc1nnc(N2C[C@@H]3CCCO[C@@H]3[C@H](N(C)C)C2)s1,-8.785%
16,CCn1ncc(S(=O)(=O)N2CCCC3(CC=CNC3=O)C2)c1C (centres undefined),120.2%
17,Cc1ccc(C)c(OC(C)C(=O)NCCNc2cccnc2)c1 (centres undefined),16.95%
18,O=C1CN(Cc2ccc3ccccc3n2)CCN1C1CCCC1,128.2%
19,Cn1cc(-c2cc(C(F)F)n3nc(CCC(=O)O)nc3n2)cn1,133.7%
20,Cc1nnc(C(C)N2CCCN(Cc3ccc(F)cc3)CC2)o1 (centres undefined),92.55%
21,CCS(=O)(=O)NCC(=O)N1CC2(CCCC2)c2c(F)cccc21,-9.992%
22,CCCN1CCCn2nc(CNC(=O)CCc3scnc3C)cc2C1,1.883%
23,CC(C)n1cnc(-c2nc(C(=O)N3CCN(C)CC3)c3ccccn23)c1,2.747%
24,Cn1cncc1CN1CCC2(CC1)COCCN(S(C)(=O)=O)C2.O=C(O)C(F)(F)F,124.1%
25,CC(C)COc1ccccc1C(N)CC(C)C (centres undefined),3.721%
26,Cc1nc2c(c(Nc3ccccn3)n1)CN(S(C)(=O)=O)CC2,109%
